Inconclusive results are not listed. Where a call stands in place of a potency, no number is given. Activity calls are given as the source filed them. Unless noted, calls come from the whole dose curve; as a rule, active = well fitted curve in the direction sought with a large enough effect in the repeat runs; inconclusive = weak or mixed curves; inactive = no such curve, though single readings can be large; an effect the other way counts as inactive or inconclusive. Positions of bridges follow the written chain, without caps; N, C: chain ends. Non-standard residues stand in square brackets, D forms with d. Residues, ends and D or L forms follow the SMILES beside them. hArg = N=C(N)NCCCC[C@H](N)C(=O)O; Mpa = O=C(O)CCS
Assays:
[1] = qHTS assay to identify small molecule antagonists of the glucocorticoid receptor (GR) signaling pathway - cell viability counter screen (AID 720693); conditions: GR-bla HeLa viability, CellTiter-Glo luminescence, 18 h, with 5 nM dexamethasone present; series mostly up to 58.5 µM; note: nearly all actives have a fitted effect of over 55% in size
[2] = qHTS assay for identifying genotoxic compounds that show differential cytotoxicity against isogenic chicken DT40 cell lines with known DNA damage response pathways - wild type cell line (AID 743012); conditions: DT40 wild type chicken cells viability, CellTiter-Glo, 40 h; series mostly up to 68.4 µM; note: nearly all actives have a fitted effect of over 60% in size
Method in brief: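 Cells (DT40 wild type, 300/well) are treated with DMSO-dissolved compounds after a ~0.5 h pre-incubation and kept 40 h at 37 C/5% CO2. Viability is then measured by CellTiter-Glo luminescence following 30 min at room temperature.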

[3] = qHTS assay to identify small molecule antagonists of the androgen receptor (AR) signaling pathway - cell viability counter screen (AID 743033; note: nearly all actives have a fitted effect of over 45% in size); conditions: AR-bla HEK293 viability, CellTiter-Glo luminescence, 16 h; series mostly up to 58.5 µM
[4] = qHTS assay to identify small molecule antagonists of the androgen receptor (AR) signaling pathway using the MDA cell line - cell viability counter screen (AID 743041; note: nearly all actives have a fitted effect of over 45% in size); conditions: MDA-kb2 viability, CellTiter-Fluor, 16 h, cells co-treated with R1881 androgen agonist; series mostly up to 70.3 µM
Method in brief: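 R1881-driven MDA-kb2 AR-luc cells, 3,000/well, were dosed with library compounds for 16 h; cell health came from CellTiter-Fluor fluorescence in the reporter wells.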

[5] = qHTS assay to identify small molecule antagonists of the thyroid receptor (TR) signaling pathway - cell viability counter screen (AID 743064); conditions: GH3.TRE-Luc viability, CellTiter-Fluor, 24 h; series mostly up to 70.3 µM; note: nearly all actives have a fitted effect of over 50% in size
Method in brief: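 Fluorescence from CellTiter-Fluor, added after 23.5 h exposure at 37 °C, reported viability of GH3.TRE-Luc cells co-treated with compound and 1 nM T3. Measured in the same wells as the luciferase TR readout.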

[6] = target: Androgen receptor (Homo sapiens) (UniProt P10275); assay: qHTS assay to identify small molecule antagonists of the androgen receptor (AR) signaling pathway (AID 743035; active = well fitted inhibition curve with a large enough effect in the signal ratio in the repeat runs, not every such curve was filed as active; the % refers to the signal ratio); conditions: HEK293 AR-UAS-bla, R1881-stimulated, beta-lactamase FRET, 16 h; series mostly up to 58.5 µM
Sequence of Androgen receptor (Homo sapiens) (P10275 whole entry, looked up): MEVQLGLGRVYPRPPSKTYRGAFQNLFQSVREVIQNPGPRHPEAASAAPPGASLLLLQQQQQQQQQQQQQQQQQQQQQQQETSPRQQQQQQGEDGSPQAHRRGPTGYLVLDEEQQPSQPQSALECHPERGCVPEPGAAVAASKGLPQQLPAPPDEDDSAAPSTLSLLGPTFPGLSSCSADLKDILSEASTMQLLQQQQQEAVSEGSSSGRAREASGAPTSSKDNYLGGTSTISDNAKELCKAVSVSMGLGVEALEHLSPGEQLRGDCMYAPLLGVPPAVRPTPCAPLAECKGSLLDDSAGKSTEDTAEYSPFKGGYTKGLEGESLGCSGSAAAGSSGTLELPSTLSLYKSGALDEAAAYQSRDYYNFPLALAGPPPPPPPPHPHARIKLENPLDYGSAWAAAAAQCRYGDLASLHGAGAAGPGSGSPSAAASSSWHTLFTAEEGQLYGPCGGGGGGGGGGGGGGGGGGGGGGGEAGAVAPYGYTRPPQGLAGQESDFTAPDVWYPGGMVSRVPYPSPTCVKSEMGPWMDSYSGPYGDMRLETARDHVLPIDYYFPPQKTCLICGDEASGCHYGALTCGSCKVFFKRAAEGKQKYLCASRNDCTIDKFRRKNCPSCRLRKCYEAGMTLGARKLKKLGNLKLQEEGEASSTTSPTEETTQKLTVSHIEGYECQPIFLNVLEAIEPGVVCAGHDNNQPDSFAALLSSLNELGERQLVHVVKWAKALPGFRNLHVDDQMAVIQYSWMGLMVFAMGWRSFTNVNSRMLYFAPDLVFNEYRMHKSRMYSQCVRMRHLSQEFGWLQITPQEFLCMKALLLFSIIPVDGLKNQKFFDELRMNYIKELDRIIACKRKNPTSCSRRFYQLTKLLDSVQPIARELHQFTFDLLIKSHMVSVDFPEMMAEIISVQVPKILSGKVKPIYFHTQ
Method in brief: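 Antagonism is scored as loss of R1881-driven beta-lactamase reporter expression in HEK293 cells carrying the reporter under a UAS element, after 16 h co-treatment at 37C and a 2 h room-temperature FRET substrate read.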

[7] = target: Androgen receptor (Homo sapiens) (UniProt P10275); assay: qHTS assay to identify small molecule antagonists of the androgen receptor (AR) signaling pathway using the MDA cell line (AID 743042; note: nearly all actives have a fitted effect of over 55% in size); conditions: MDA-kb2 AR-luc, MMTV luciferase, R1881 antagonist, 16 h; series mostly up to 70.3 µM
Method in brief: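 Antagonist mode: compounds plus R1881 agonist added to MDA-kb2 AR-luc cells, incubated 16 h at 37C. Luciferase reporter luminescence quantified, with multiplexed CellTiter-Fluor readout for cell viability.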

[8] = qHTS assay for identifying genotoxic compounds that show differential cytotoxicity against isogenic chicken DT40 cell lines with known DNA damage response pathways - Rad54/Ku70 mutant cell line (AID 743015); conditions: DT40 Rad54/Ku70 mutant viability, CellTiter-Glo, 40 h; series mostly up to 66.8 µM; note: nearly all actives have a fitted effect of over 60% in size; note: potency is the fitted concentration of half-maximal effect
[9] = qHTS assay for identifying genotoxic compounds that show differential cytotoxicity against isogenic chicken DT40 cell lines with known DNA damage response pathways - Rev3 mutant cell line (AID 743014); conditions: chicken DT40 Rev3-/- viability, CellTiter-Glo, 40 h; series mostly up to 68.4 µM; note: nearly all actives have a fitted effect of over 55% in size; note: potency is the fitted concentration of half-maximal effect
[10] = target: Androgen receptor (Homo sapiens) (UniProt P10275); assay: qHTS assay to identify small molecule agonists of the androgen receptor (AR) signaling pathway (AID 743036; active = well fitted activation curve with a large enough effect in the signal ratio in the repeat runs, with a control signal flat, not every such curve was filed as active; the % refers to the signal ratio); conditions: HEK293 AR-UAS-bla GripTite, beta-lactamase FRET ratio, 16 h; series mostly up to 62.4 µM
Method in brief: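 Fluorescence from a beta-lactamase FRET substrate served as read-out in AR-UAS-bla GripTite HEK293 cells. Cells were treated with DMSO-dissolved compounds for 16 h at 37C, then with LiveBLAzer B/G substrate for 2 h at room temperature.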

| SMILES | outcome [1] | Potency [2] | outcome [3] | Potency [4] | Potency [5] | outcome [6] | outcome [7] | Potency [8] | Potency [9] | outcome [10] |
| --- | --- | --- | --- | --- | --- | --- | --- | --- | --- | --- |
| CC(=O)CCC1=C(C)CCCC1(C)C | inactive | inactive | inactive | inactive | inactive |  |  |  |  |  |
| CC(C)COC(=O)c1ccccc1 | inactive | inactive | inactive | inactive | inactive | inactive | inactive |  |  |  |
| CC/C=C\CCOC(=O)c1ccccc1O | inactive | inactive | inactive | inactive |  |  |  | inactive |  |  |
| c1ccc2cnccc2c1 | inactive |  | inactive |  |  |  |  | 54.5 µM (active) | 30.6 µM (active) |  |
| CCC(=O)CC | inactive | inactive | inactive | inactive | inactive |  |  |  | inactive |  |
| Cn1c(=O)c2[nH]c(Br)nc2n(C)c1=O | inactive |  | inactive | inactive |  |  |  | inactive | inactive |  |
| C=CCOC(=O)CCCCCC | inactive |  | inactive | inactive |  | inactive | inactive | inactive | inactive |  |
| O=C(CN1CCNCC1)NC1CCCCC1 | inactive | inactive | inactive |  | inactive |  |  |  | inactive |  |
| C=Cc1ccc(C(C)(C)C)cc1 | inactive | inactive | inactive |  | inactive |  |  |  | inactive |  |
| NC(=O)[C@@H]1CSSCCC(=O)N[C@@H](CCCCN=C(N)N)C(=O)NCC(=O)N[C@@H](CC(=O)O)C(=O)N[C@@H](Cc2c[nH]c3ccccc23)C(=O)N2CCC[C@H]2C(=O)N1 ([Mpa][hArg]GDWPC-NH2; disulfide 1-7) | inactive | inactive |  | inactive |  |  |  |  | inactive |  |
| CC(O)COC(C)(C)C (stereo not drawn) | inactive | inactive | inactive | inactive | inactive |  |  | inactive |  |  |
| O/N=C/C=N/O | inactive | inactive | inactive | inactive | inactive |  |  | inactive |  |  |
| CC(C)OC(=O)OCOP(=O)(CO[C@H](C)Cn1cnc2c(N)ncnc21)OCOC(=O)OC(C)C | inactive | inactive | inactive | inactive | inactive |  |  |  | inactive |  |
| CN(C)CCOC(=O)C(c1ccccc1)C1(O)CCCC1 (stereo not drawn) | inactive | inactive | inactive |  | inactive |  |  |  | inactive |  |
| CC(=O)CCc1ccc(OC(C)=O)cc1 | inactive | inactive | inactive |  | inactive |  |  | inactive |  |  |
| CO[Si](CCCn1c(=O)n(CCC[Si](OC)(OC)OC)c(=O)n(CCC[Si](OC)(OC)OC)c1=O)(OC)OC | inactive | inactive | inactive | inactive | inactive |  |  |  | inactive |  |
| C=C(C)c1cccc(C(C)(C)N=C=O)c1 | inactive |  | inactive | inactive |  |  |  |  |  |  |
| CC(=O)O[C@H]1C[C@@H]2CC[C@@]1(C)C2(C)C |  | inactive | inactive | inactive | inactive | inactive | inactive | inactive | inactive | inactive |
| CCOCCOCC |  | inactive | inactive | inactive | inactive |  |  | inactive | inactive |  |
| CCCSSCCC |  | inactive | inactive |  |  |  |  | inactive | inactive |  |

| SMILES | outcome [1] | Potency [2] | outcome [3] | Potency [4] | Potency [5] | outcome [6] | outcome [7] | Potency [8] | Potency [9] | outcome [10] |
| --- | --- | --- | --- | --- | --- | --- | --- | --- | --- | --- |
| O=C[O][Al]([O]C=O)[O]C=O | inactive |  | inactive | inactive | inactive |  |  |  |  |  |
| CCC/C=C(\C=O)CC |  | inactive | inactive | inactive | inactive |  |  | inactive | inactive |  |
| COC(=O)c1ccccc1C(=O)O | inactive |  | inactive | inactive | inactive |  |  | inactive | inactive |  |
| OCCN1CCOCC1 | inactive |  | inactive | inactive | inactive |  |  | inactive | inactive |  |
| COc1ccc2c(c1)c1c3n2CCN(C)C3=NCC1 | inactive |  | inactive |  |  | inactive |  | 23.7 µM (active) |  |  |
| O=C(O)CNC(=O)CNC(=O)CNC(=O)CSC(=O)c1ccccc1 | inactive |  | inactive | inactive | inactive |  |  | inactive | inactive |  |
| C=CCSSCCC | inactive |  | inactive | inactive |  |  |  | inactive | inactive |  |
| COC(=O)CCCCC(=O)O | inactive |  | inactive | inactive | inactive |  |  |  | inactive |  |
| c1ccc(-c2nn[nH]n2)cc1 | inactive |  | inactive | inactive | inactive |  |  |  | inactive |  |
| CCCC(CC)c1ccccc1 (stereo not drawn) | inactive |  | inactive | inactive | inactive |  |  | inactive | inactive |  |
| C=C(C)C1CC=C(C)C(=O)C1 (stereo not drawn) |  | inactive | inactive | inactive |  |  |  | inactive | inactive |  |
| CCCCOC(=O)[C@H](C)O | inactive |  | inactive | inactive | inactive |  |  | inactive | inactive |  |
| CCCCOCC(C)O (stereo not drawn) |  | inactive | inactive | inactive | inactive |  |  | inactive | inactive |  |
| CCC(C)C(C)=O (stereo not drawn) |  | inactive | inactive | inactive | inactive |  |  | inactive | inactive |  |
| CCCC(=O)OCCC(C)CCC=C(C)C (stereo not drawn) | inactive |  | inactive | inactive |  |  |  |  |  |  |
| O=C(O)CONC(=O)c1ccccc1 | inactive |  | inactive | inactive | inactive |  |  | inactive | inactive |  |
| CCCCCCCCCCCCCBr | inactive |  | inactive | inactive | inactive |  |  | inactive | 54.3 µM (active) |  |
| CC1(C)Cc2cccc(N)c2O1 |  | inactive | inactive | inactive |  |  |  | inactive | inactive |  |
| CN(C)C(C)(C)CO | inactive |  | inactive | inactive | inactive |  |  | inactive | inactive |  |
| CC(=O)CC(=O)OC(C)(C)C |  | inactive | inactive | inactive |  | inactive | inactive | inactive | inactive |  |
